Compound activity: PubChem, The Scripps Research Institute Molecular Screening Center
DAX1 inh-1: DAX1 (NR0B1) inhibitors, primary screen, cell-based, HEK293, Gal4-DAX1, luciferase luminescence; HEK293 Gal4-DAX1 luciferase reporter; inhibition, % at 6.75 µM; 340,000 tested, 0.99% active; AID 504766, 2011;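 active means inhibition above the mean over all tested compounds plus 3 SD, cut at about 4.2% in these data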;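 further: 0% = DAX1-transfected cells with DMSO and 100% = empty-vector control cells with DMSO; inhibition shows as a rise in luminescence from relieved DAX1 repression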
Target sequence (P51843 207-470 limits assumed): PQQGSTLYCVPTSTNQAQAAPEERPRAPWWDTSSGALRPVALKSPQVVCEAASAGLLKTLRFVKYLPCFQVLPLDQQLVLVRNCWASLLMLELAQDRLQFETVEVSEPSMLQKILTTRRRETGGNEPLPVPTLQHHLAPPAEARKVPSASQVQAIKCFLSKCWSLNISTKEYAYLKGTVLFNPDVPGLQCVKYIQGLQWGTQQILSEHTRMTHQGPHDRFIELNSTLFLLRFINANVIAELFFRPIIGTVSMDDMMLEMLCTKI
hcDAF12 agonist: H. contortus DAF-12 nuclear receptor activators, primary screen, cell-based, luminescence, HEK293, lit1-tk-luc reporter. HEK293 hcDAF-12 lit1-tk-luc reporter; 0% DMSO, 100% Δ7-dafachronic acid. activation, % at 6.8 µM. 370,000 tested, 1.4% active;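 active means activation above the mean of all tested compounds plus 3 SD, cut at about 5.5% in these data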;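 further: 100% = response to 3 µM Δ7-dafachronic acid high control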
DAX1 inh-2: DAX1 (NR0B1) inhibitors on StAR promoter, primary screen, cell-based, luminescence, SF-1 (NR5A1), full-length DAX-1; AID 652010, 2013; HEK293T StAR-luciferase reporter, SF-1/DAX-1 repression relief; 370,000 tested, 1.1% active; inhibition, % at 6.8 µM;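 active means inhibition above the mean over all tested compounds plus 3 SD, cut at about 3.6% in these data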;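 further: 0% = DAX-1 cells with DMSO and 100% = cells lacking DAX-1 with DMSO; higher inhibition means more luminescence from relief of DAX-1 repression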
hgDAF12 agonist: H. glycines DAF-12 receptor agonists, primary screen, cell-based, luminescence, HEK293, GAL4 fusion, UAS-luciferase | Nuclear hormone receptor DAF-12 (Heterodera glycines), GAL4 fusion | HEK293 GAL4-hgDAF12 UAS-luciferase reporter, agonist luminescence; normalized to butyrate control | activation, % at 6.8 µM | 370,000 tested, 1.8% active;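 active means activation above a cutoff set at the mean of all screened compounds plus 3 SD, cut at about 10% in these data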;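 further: 0% = DMSO wells and 100% = sodium butyrate wells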
ssDAF-12 act: S. stercoralis DAF-12 nuclear receptor activators, primary screen, cell-based, luminescence, HEK293, GRIP1 co-expression, lit1-tk-luc. HEK293 ssDAF-12/GRIP1 lit1-tk-luc reporter; % of 3 µM dafachronic acid response. activation, % at 6.8 µM. 370,000 tested, 1% active;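 active means activation above the mean over all tested compounds plus 3 SD, cut at about 0.9% in these data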;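 further: 0% = DMSO-only wells and 100% = 3 µM delta7-dafachronic acid wells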
LXR ag: LXR agonists, Gal4 luciferase reporter, confirmation, counter-screen for hcDAF-12 agonist project, cell-based, luminescence, HEK293, H. contortus campaign; shares compounds with hcDAF12 agonist; HEK293 Gal4-LXR tk-luc reporter, 24 h; normalized: DMSO 0%, positive control 100%; 3,400 tested, under 10 active; activation, % at 6.8 µM; AID 743027, 2013;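 active means mean percent activation of the reporter above a cutoff set as the average over tested compounds plus their standard deviation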
hcDAF12 ag: H. contortus DAF-12 receptor agonists, confirmation, cell-based, luminescence, HEK293, lit1-tk-luc, triplicate; shares compounds with hcDAF12 agonist; 3,400 tested, 61% active; activation, % at 6.8 µM; HEK293 hcDAF-12 lit1-tk-luc reporter; % of Δ7-dafachronic acid response;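 active means mean activation across triplicate tests above the threshold derived from the earlier primary screen, cut at about 5.5% in these data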;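 further: 0% = DMSO only wells and 100% = 3 µM Δ7-dafachronic acid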
Starred values were filed as active, the others as inactive; / = no result shown. A selection: hits, their analogues and other compounds. The true share with any hit is near 4.1%.

SMILES	DAX1 inh-1	hcDAF12 agonist	DAX1 inh-2	hgDAF12 agonist	ssDAF-12 act	LXR ag	hcDAF12 ag
CC(C)C[C@@H](CN1CCCC1CN1C(=S)NC[C@@H]1Cc1ccccc1)N1C[C@H](Cc2ccc(O)cc2)N(CCc2ccccc2)C1=S (some centres undefined)	/	-1	2	-2	-1	/	/
CCN1CCN(C(=O)c2cc3c(-c4ccc(Cl)cc4)nn(C)c3s2)CC1	4.5*	7.6*	1	4	1.2*	0	6.6*
N#CC1(c2ccc(NC(=O)c3ccccc3F)cc2)CCCC1	0	6.9*	3	23*	0	2	6.6*
Cn1nc(-c2ccc(Cl)cc2)c2cc(C(=O)NCCN3CCOCC3)sc21	7.5*	7.3*	1	5	0	0	5
Cc1cc(C)cc(N=Cc2[nH]c3ccc(Br)c(Cl)c3c2O)c1	-1	35*	-1	-3	0	0	-1
O=C(CNC1CCCCC1)Nc1cccc([N+](=O)[O-])c1	3	-1	0	1	-1	/	/
CCOC(=O)C(C)n1nc(/C=C/c2ccc(OC)cc2)ccc1=O (centres undefined)	0	0	0	-1	-1	/	/
Cc1ccc(O)c(-c2cc(-c3ccccc3F)[nH]n2)c1	1	11*	1	10	0	1	9.4*
COc1cc([N+](=O)[O-])ccc1NC(=S)NNC(=O)c1ccc2c(c1)OCO2	0	1	0	2	-1	/	/
Cc1cc([N+](=O)[O-])ccc1N=Nc1c(N)[nH]n(-c2ccccc2)c1=O	0	2	1	-2	1	/	/
C=CCSc1cc(C)nc2c(-c3ccccc3)cnn12	4.9*	12*	3	12*	2.9*	1	6.9*
COc1ccc(S(=O)(=O)N2CCCCC2)cc1NC(=O)c1cnc(C)cn1	0	0	-1	5	-1	/	/
Cn1c(N)c(N2CCN(c3ccccc3)CC2)c(=O)[nH]c1=O	0	-2	-1	-1	-1	/	/
Cc1ccc(NC(=O)c2ccc(F)cc2F)cc1	2	8.9*	2	8	0	1	4
COc1cc(NC(=O)c2ccc3c(c2)OCO3)c2ncccc2c1	-1	2	-1	3	0	/	/
Cc1[nH]n(-c2ccccc2)c(=O)c1N=Nc1ccc(Cl)cc1	0	8.6*	0	2	0	0	5
CCCCNC(=O)C1(C)CCN1C(=O)c1cccc(OC(C)=O)c1C (centres undefined)	/	-2	0	3	-1	/	/
Cc1ccc(C(=O)Nc2ccc(Br)cc2)cc1S(=O)(=O)Nc1ccccn1	-1	2	0	1	-2	/	/
CCOc1ccc(NC(=S)N2CCC(NC(=O)c3ccco3)CC2)cc1	1	-1	0	0	-1	/	/
C/C(=N\OCc1cccc(C(=O)O)c1)c1ccc(Cl)cc1	/	8.8*	3	13*	1	1	5
Cc1ccsc1/C=N/NC(=O)C(O)c1ccccc1 (centres undefined)	1	2	0	0	-2	/	/
COc1ccc(Cl)cc1C(=O)Nc1ccc(NC(C)=O)cc1	1	0	1	0	-1	/	/
Cc1nc2c(c3c1[nH]c1ccccc13)C(O)CC(C)(C)C2 (centres undefined)	-2	-1	-1	-2	-2	/	/
CCCCN(CC)CCNC(=O)c1cc2c(-c3ccc(Cl)cc3)nn(C)c2s1	2	10*	2	6	1.3*	0	11*
COc1ccc(CN=Cc2[nH]c3ccc(Br)c(Cl)c3c2O)cc1	-1	1	-1	3	0	/	/
SMILES	DAX1 inh-1	hcDAF12 agonist	DAX1 inh-2	hgDAF12 agonist	ssDAF-12 act	LXR ag	hcDAF12 ag
CCCN(CCC)CCNC(=O)c1cc2c(-c3ccc(Cl)cc3)nn(C)c2s1	1	11*	1	6	0	0	13*
Cc1cc(C)n2cc(-c3ccc(Cl)cc3)c(C(=O)O)c2n1	1	10*	3	8	1.4*	1	9.3*
COC(=O)[C@H]1[C@H]2C[C@@H]3c4[nH]c5cc(OC)ccc5c4CCN3C[C@H]2C[C@@H](OC(=O)c2cc(OC)c(OC)c(OC)c2)[C@@H]1OC	0	-1	0	-4	-1	/	/
COc1ccc(C(c2c(C)[nH]n(-c3ccccc3)c2=O)c2c(C)[nH]n(-c3ccccc3)c2=O)cc1OC	0	7.5*	-1	0	-1	0	1
C/C(=N/N=C(/C)c1cccs1)c1cccs1	6.1*	8.3*	1	16*	1.1*	1	11*
CC(C)(C)c1ccc(/C=C/C(=O)NC2=NCCS2)cc1	-1	6.6*	4	7	0	1	5.7*
Cc1ccccc1N=Nc1c(N)[nH]n(-c2ccccc2)c1=O	/	6.8*	2	8	1	1	5
Cc1cc(N)n2ncc(-c3ccc(Cl)cc3)c2n1	1	6.7*	3	10	0	1	5
Cc1ccc(OCCNC(=O)CNC(=O)c2ccc(Cl)c([N+](=O)[O-])c2)cc1	0	0	-1	1	-2	/	/
CCN(CC)CCn1nc2c3c(cccc3c1=O)-c1ccccc1-2	-2	11*	-3	-7	23*	0	9.5*
Cc1ncoc1C(=O)Nc1ccc2c(c1)OCCO2	0	0	0	-2	-1	/	/
Cc1cccc(-c2cc3nc(C)cc(C)n3n2)c1	1	8.6*	3	8	1.6*	1	11*
COc1ccc(Cl)cc1C1=NOC2(CCC2)C(=O)N1Cc1ccc(NC(C)=O)cc1	/	9.4*	-2	2	-1	0	0
Cc1nnsc1Sc1ccccc1C(=O)O	0	-1	0	-1	-1	/	/
Fc1cccc2sc(Nc3nc4ccccc4s3)nc12	2	12*	1	0	0	1	11*
N#C/C(=C\c1ccccc1Br)C(=O)NC1CC1	1	0	2	1	0	/	/
Cc1nc2c(-c3ccccc3)cnn2c(N2CCOCC2)c1C	3	12*	3	13*	0	1	9.0*
Cc1ccsc1/C=N/NC(=O)c1ccccn1	0	10*	3	10	0	1	3
